From PubChem BioAssay (NCI)
Compounds without any hit were thinned out: in the full panel of roughly 83,000, 20% have a hit.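 Negative percent growth values reflect cell death: -40 means 40% of the cells present at the start died, and -100 means all died.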 Active and inactive are the calls of the source. How the source made its calls: active means growth percent below 10; inactive means the rest.

Assays:
Test in all cases: NCI-60 one-dose screen, 48 h (100 = growth as untreated, 0 = no growth, -100 = all killed)
Conditions in all cases: 10 µM unless noted
NCI-H226 lung = tested on: NCI-H226 lung
NCI-H322M lung = tested on: NCI-H322M lung
HOP-62 NSCLC = tested on: HOP-62 NSCLC
NCI-H460 lung = tested on: NCI-H460 lung
HOP-92 NSCLC = tested on: HOP-92 NSCLC
NCI-H522 lung = tested on: NCI-H522 lung
A549/ATCC NSCLC = tested on: A549/ATCC NSCLC
786-0 renal = tested on: 786-0 renal
COLO 205 colon = tested on: COLO 205 colon
NCI-H23 lung = tested on: NCI-H23 lung

Measured: growth

CCN(CC)c1ccc(/C=N/Nc2nc(-c3ccc(Br)cc3)cs2)c(O)c1
inactive: NCI-H226 lung 31.7% | NCI-H322M lung 96.9% | HOP-62 NSCLC 110% | NCI-H460 lung 89.3% | HOP-92 NSCLC 104% | NCI-H522 lung 17% | A549/ATCC NSCLC 90.5% | 786-0 renal 49.9% | COLO 205 colon 58.3%

COc1cc(C2CC(c3ccc(S(=O)(=O)NCCNc4nc(Nc5ccc(F)cc5)nc(N(C)C)n4)cc3)=Nc3c(N)nc(N)nc3N2)cc(OC)c1OC (stereo not given)
inactive: NCI-H23 lung 93.5% | NCI-H226 lung 91.4% | NCI-H322M lung 86.7% | NCI-H460 lung 84.5% | NCI-H522 lung 84.2% | A549/ATCC NSCLC 97.9% | 786-0 renal 75.3% | COLO 205 colon 104%

CC1(C)CC[C@]2(C(=O)O)CC[C@]3(C)C(=CCC4[C@@]5(C)C[C@@H](O)[C@@H]6OC(c7ccco7)OC[C@@]6(C)C5CC[C@]43C)C2C1 (stereo not given in full)
inactive: NCI-H226 lung 50.6% | NCI-H322M lung 30.1% | HOP-62 NSCLC 43.1% | NCI-H460 lung 19.8% | NCI-H522 lung 20.7% | A549/ATCC NSCLC 18.3% | 786-0 renal 42.7%
active: HOP-92 NSCLC -1.27% | COLO 205 colon -86.9%

Cn1cc(-c2cc3nc(-c4c[nH]c5ccc(Cl)cc45)cc(N)n3n2)c2ccccc21
active: NCI-H226 lung -33.8% | NCI-H322M lung -82% | HOP-62 NSCLC -72.3% | NCI-H460 lung -5.5% | HOP-92 NSCLC -76.5% | NCI-H522 lung -76.5% | A549/ATCC NSCLC -75% | 786-0 renal -89% | COLO 205 colon -87.4%

COc1cc2nc(SCc3ccccc3)n(-c3ccc(Cl)cc3)c(=O)c2cc1OC
active: NCI-H226 lung -27.3% | NCI-H322M lung 3.77% | HOP-62 NSCLC -69.2% | NCI-H460 lung -47.6% | HOP-92 NSCLC -30.2% | NCI-H522 lung -0.701% | A549/ATCC NSCLC -50.6% | 786-0 renal -57.2% | COLO 205 colon 3.25%

Nc1nc(-c2ccccc2)c(N=Nc2ccc([N+](=O)[O-])cc2Cl)s1
inactive: NCI-H226 lung 77.5% | NCI-H322M lung 101% | HOP-62 NSCLC 101% | NCI-H460 lung 74.1% | HOP-92 NSCLC 41.1% | NCI-H522 lung 48.8% | A549/ATCC NSCLC 89.8% | 786-0 renal 94.9% | COLO 205 colon 97.6%

COc1ccc(NC(=O)Nc2ccc(OCc3ccc(F)cc3)cc2)cc1
inactive: NCI-H226 lung 12.4% | NCI-H322M lung 65.8% | HOP-62 NSCLC 44.5% | NCI-H460 lung 46% | HOP-92 NSCLC 21.3% | NCI-H522 lung 65.1% | A549/ATCC NSCLC 58.9% | 786-0 renal 29.3% | COLO 205 colon 97.7%

CC1CN(c2oc(-c3ccc([N+](=O)[O-])cc3)nc2C#N)CC(C)O1 (stereo not given)
inactive: NCI-H23 lung 97.9% | NCI-H226 lung 102% | NCI-H322M lung 96.9% | NCI-H460 lung 107% | NCI-H522 lung 100% | 786-0 renal 104% | COLO 205 colon 109%

CCOC(=O)C1=C(N)N(c2ccccc2)C2=C(C(=O)CC(C)(C)C2)C1c1ccccc1Cl (stereo not given)
inactive: NCI-H226 lung 76.3% | NCI-H322M lung 82.2% | HOP-62 NSCLC 94.1% | NCI-H460 lung 60.2% | HOP-92 NSCLC 68.9% | NCI-H522 lung 57.5% | A549/ATCC NSCLC 75.6% | 786-0 renal 79.4% | COLO 205 colon 65.3%

COc1ccc(/C=C/c2nc3ccccc3n3c(-c4ccc(Cl)cc4)nnc23)cc1
inactive: NCI-H226 lung 95% | NCI-H322M lung 104% | HOP-62 NSCLC 96.8% | NCI-H460 lung 88.6% | HOP-92 NSCLC 69.5% | NCI-H522 lung 64.2% | A549/ATCC NSCLC 90.4% | 786-0 renal 88.8% | COLO 205 colon 92.4%

COc1cc2oc(-c3cccc(NC(=O)[C@H](CC(N)=O)NC(=O)OC(C)(C)C)c3)cc(=O)c2c(OC)c1OC
inactive: NCI-H226 lung 92.7% | NCI-H322M lung 101% | HOP-62 NSCLC 104% | NCI-H460 lung 89.1% | HOP-92 NSCLC 74.9% | NCI-H522 lung 73.7% | A549/ATCC NSCLC 95% | 786-0 renal 88.2% | COLO 205 colon 109%

CCOC(=O)C(N=Nc1ccc(S(=O)(=O)N=C(N)N)cc1)C(C)=O (stereo not given)
inactive: NCI-H226 lung 95.1% | NCI-H322M lung 107% | HOP-62 NSCLC 119% | NCI-H460 lung 109% | HOP-92 NSCLC 99.9% | NCI-H522 lung 95.2% | A549/ATCC NSCLC 107% | 786-0 renal 96.7% | COLO 205 colon 106%

Nc1nc(-c2ccccc2)c(N=Nc2ccc(Cl)cc2[N+](=O)[O-])s1
inactive: NCI-H226 lung 77.4% | NCI-H322M lung 94.2% | HOP-62 NSCLC 90.9% | NCI-H460 lung 105% | HOP-92 NSCLC 68% | NCI-H522 lung 82.7% | A549/ATCC NSCLC 95.3% | 786-0 renal 93.4% | COLO 205 colon 101%

COc1ccc2[nH]cc(-c3nnc(N)nc3-c3cn(C)c4ncc(Br)cc34)c2c1
inactive: NCI-H226 lung 91.7% | NCI-H322M lung 77.9% | HOP-62 NSCLC 70.2% | NCI-H460 lung 83.1% | NCI-H522 lung 50.3% | A549/ATCC NSCLC 84.3% | 786-0 renal 52.5% | COLO 205 colon 102%
active: HOP-92 NSCLC 6.98%

Cc1ccc(NC(=O)CN2CCN(c3ncnc4c3cnn4-c3ccccc3)CC2)cc1
active: NCI-H522 lung -41.1%
inactive: NCI-H226 lung 76.5% | NCI-H322M lung 86.5% | HOP-62 NSCLC 95.6% | NCI-H460 lung 74% | HOP-92 NSCLC 90.9% | A549/ATCC NSCLC 89.1% | 786-0 renal 105% | COLO 205 colon 111%

CC1(C)CC[C@]2(C(=O)O)CC[C@]3(C)C(=CCC4[C@@]5(C)C[C@@H](O)[C@@H]6OC(c7ccccc7F)OC[C@@]6(C)C5CC[C@]43C)C2C1 (stereo not given in full)
active: NCI-H460 lung 3.39% | HOP-92 NSCLC 5.75% | NCI-H522 lung 5.45% | COLO 205 colon -44%
inactive: NCI-H226 lung 27.9% | NCI-H322M lung 13.5% | HOP-62 NSCLC 22.1% | A549/ATCC NSCLC 14.2% | 786-0 renal 16.8%

COc1ccc(Cc2nn(CC(=O)N/N=C/c3ccc(F)cc3)c(=O)c3c(C)noc23)cc1
inactive: NCI-H226 lung 27.4% | NCI-H322M lung 37.1% | NCI-H460 lung 13.3% | NCI-H522 lung 64.5% | A549/ATCC NSCLC 14% | COLO 205 colon 59.3%
active: HOP-62 NSCLC -53.1% | HOP-92 NSCLC -20.5% | 786-0 renal -20.9%

CCOC(=O)C1=C(N)N(c2ccccc2)C2=C(C(=O)CC(C)(C)C2)C1c1ccc(N2CCOCC2)cc1 (stereo not given)
inactive: NCI-H226 lung 89.8% | NCI-H322M lung 99.1% | HOP-62 NSCLC 102% | NCI-H460 lung 106% | HOP-92 NSCLC 87.7% | NCI-H522 lung 89.4% | A549/ATCC NSCLC 103% | 786-0 renal 87.7% | COLO 205 colon 108%

Cn1cc(-c2cc(N)n3nc(-c4cn(C)c5ccccc45)cc3n2)c2cc(Cl)ccc21
inactive: NCI-H226 lung 21.5%
active: NCI-H322M lung -1.12% | HOP-62 NSCLC -52.1% | NCI-H460 lung -50.2% | HOP-92 NSCLC -58.2% | NCI-H522 lung -62.7% | A549/ATCC NSCLC 2.54% | 786-0 renal -86% | COLO 205 colon -80.1%

C#C[C@]1(O)CC[C@H]2[C@@H]3CC=C4c5sc(-c6ccc([N+](=O)[O-])cc6)nc5CC[C@]4(C)[C@H]3CC[C@@]21C
active: NCI-H460 lung -47.9% | NCI-H522 lung -5.59% | COLO 205 colon -70%
inactive: NCI-H226 lung 71.6% | NCI-H322M lung 25.5% | HOP-92 NSCLC 42.9% | A549/ATCC NSCLC 29.6% | 786-0 renal 18.3%

C#C[C@]1(O)CC[C@H]2[C@@H]3CC=C4c5sc(-c6ccc(O)c(O)c6)nc5CC[C@]4(C)[C@H]3CC[C@@]21C
active: NCI-H226 lung -65.4% | NCI-H322M lung -79.6% | HOP-62 NSCLC -83.1% | NCI-H460 lung -77.6% | HOP-92 NSCLC -53.8% | NCI-H522 lung -77.1% | 786-0 renal -88.3% | COLO 205 colon -80.2%

COC(=O)/C=C/c1cccc2c1C(=O)NC(C)(c1cc3cc4ccccc4cc3oc1=O)N2 (stereo not given)
inactive: NCI-H226 lung 30.5% | NCI-H322M lung 68% | HOP-62 NSCLC 33.7% | NCI-H460 lung 23.1% | HOP-92 NSCLC 47.1% | NCI-H522 lung 52.9% | 786-0 renal 83.9% | COLO 205 colon 53%

Cn1cc(-c2nc(N)nnc2-c2c[nH]c3ccc(Br)cc23)c2cc(Br)cnc21
active: NCI-H460 lung -25% | HOP-92 NSCLC -6.93% | NCI-H522 lung -47.4% | 786-0 renal -10.9% | COLO 205 colon -85.3%
inactive: NCI-H226 lung 11.9% | NCI-H322M lung 37.8% | HOP-62 NSCLC 17.8% | A549/ATCC NSCLC 12.5%

COc1ccc(C(=O)/C=C/c2ccc(OC)c(OCc3ccccc3)c2)cc1OC
inactive: NCI-H226 lung 13.9% | NCI-H322M lung 13.5% | HOP-62 NSCLC 38.2% | HOP-92 NSCLC 26.3% | 786-0 renal 24.5% | COLO 205 colon 20.1%
active: NCI-H460 lung 4.04% | NCI-H522 lung -10.7% | A549/ATCC NSCLC 8.7%

CC(=O)OCC1OC(OC2C(COC(C)=O)OC(n3cc(COc4ccc5ccc(=O)oc5c4)nn3)C(OC(C)=O)C2OC(C)=O)C(OC(C)=O)C(OC(C)=O)C1OC(C)=O (stereo not given)
inactive: NCI-H226 lung 101% | NCI-H322M lung 103% | HOP-62 NSCLC 103% | NCI-H460 lung 108% | HOP-92 NSCLC 94.4% | NCI-H522 lung 71.3% | A549/ATCC NSCLC 112% | 786-0 renal 96.4% | COLO 205 colon 116%

Cc1cccc(Nc2nc3ccccc3nc2/C=C/c2ccc(F)cc2)c1
inactive: NCI-H226 lung 95.2% | NCI-H322M lung 95.5% | NCI-H460 lung 95.4% | HOP-92 NSCLC 84.5% | NCI-H522 lung 79.4% | A549/ATCC NSCLC 91.2% | 786-0 renal 97.3% | COLO 205 colon 106%

Cc1cccc(NC(=O)CN2CCN(c3ncnc4c3cnn4-c3ccccc3)CC2)c1
active: NCI-H522 lung -39.6%
inactive: NCI-H226 lung 84.8% | NCI-H322M lung 91.3% | HOP-62 NSCLC 96.2% | NCI-H460 lung 73% | HOP-92 NSCLC 98.2% | A549/ATCC NSCLC 97% | 786-0 renal 98.1% | COLO 205 colon 109%

C#CCOc1cc(N(CC)CC)ccc1C(C(=O)NC(C)(C)C)N(C(=O)C1CCc2cc(F)ccc2O1)c1ccc(F)c(Cl)c1 (stereo not given)
inactive: NCI-H226 lung 62.8% | NCI-H322M lung 89.5% | HOP-62 NSCLC 77.5% | NCI-H460 lung 53.2% | HOP-92 NSCLC 48.2% | NCI-H522 lung 60.5% | A549/ATCC NSCLC 65.9% | 786-0 renal 58.7% | COLO 205 colon 63.1%
